Rows were chosen to be rich in hits. Some 6% of all compounds tested hit in one or more screens of this group.
D1 antag: antagonists of human D1 dopamine receptor | P21728 | HEK293 TREx D1 cells, calcium flux, dopamine EC80; active compounds read low | activity change, negative = inhibition, % at 10 µM | hit rate 3.2% among 360,000 | AID 504652; in the data active = activity change below about -30%; note: % is set by controls: 0 for no effect and ±100 for the full control effect
Target sequence (P21728 whole entry, looked up): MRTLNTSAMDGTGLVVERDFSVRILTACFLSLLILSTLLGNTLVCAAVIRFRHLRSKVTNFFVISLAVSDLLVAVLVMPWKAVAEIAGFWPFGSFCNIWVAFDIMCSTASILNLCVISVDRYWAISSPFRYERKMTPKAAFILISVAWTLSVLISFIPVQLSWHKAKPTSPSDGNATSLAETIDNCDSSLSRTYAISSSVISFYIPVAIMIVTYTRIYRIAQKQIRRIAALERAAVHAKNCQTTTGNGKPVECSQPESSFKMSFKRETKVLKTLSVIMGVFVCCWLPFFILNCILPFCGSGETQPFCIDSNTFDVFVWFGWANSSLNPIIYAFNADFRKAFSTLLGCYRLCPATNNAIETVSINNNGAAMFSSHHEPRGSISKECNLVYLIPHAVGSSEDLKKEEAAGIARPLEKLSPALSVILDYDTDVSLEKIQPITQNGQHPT
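HEK293 T-REx cells expressing inducible, force-coupled D1 receptor; no-wash Ca dye, 30–90 min RT. Cmpd → 180 s read at 1 Hz → EC80 DA → 180 s read.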
D1 PAM: enhances dopamine response at the human D1 receptor; hit rate 0.036% among 360,000; potentiation, % at 10 µM; AID 504651; HEK293 TREx D1 cells, calcium flux, dopamine EC20 potentiation; in the data active = potentiation above about 30%; note: 0% is about no effect
Chronic BCR inh: inhibitors of chronic active B-cell receptor signaling. ABC-DLBCL IkBa-CBG/CBR reporter, luminescence ratio, 4 h. Potency, µM (series often up to 46.1 µM), for inactives: at the highest dose activity change, negative = inhibition, hits mostly inhibitors. hit rate 0.05% among 340,000. AID 493014; active = well fitted inhibition curve with a large enough effect in the signal ratio, with a control signal flat, not every such curve was filed as active; inconclusive = small, poorly fitted or top-dose-only effect, or effect the other way, or a change in a side signal; the % refers to the signal ratio;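 note: potency is the fitted concentration of half-maximal effect; plate controls were basal doxycycline-induced cells for no effect and cells given 10 µM MG132 for full effect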
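Doxycycline induced both beetle luciferases in TMD8 lymphoma cells; IKK-driven degradation limits the IkappaBalpha-fused green signal, while red luminescence normalises for cell number and nonspecific effects. Compounds tested up to 46 uM, 4 hrs.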
D3 antag: D3 dopamine receptor (human) antagonism | max response, negative = inhibition, % | hit rate 2.5% among 360,000 | D3R cells, DiscoveRx beta-arrestin luminescence, antagonist mode; active compounds read low; in the data active = max response below about -50%; inconclusive = no clear call, values can overlap the other calls; note: % is set by controls: 0 for no effect and ±100 for the full control effect
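Cells plated overnight at 1500 cells/well, then exposed to library compounds with dopamine controls for 90 minutes at 37 degrees C. DiscoveRx reagent added for 30–60 minutes at room temperature; luminescence read, quantitative HTS format.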
D1 agonist: activates the human D1 dopamine receptor. HEK293 T-REx D1 cells, calcium flux, agonist mode. P21728. activation, % at 2 µM. hit rate 1% among 360,000; in the data active = activation above about 30%; note: 0% is about no effect
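Tetracycline-induced HEK293 TREx D1 cells, force-coupled to calcium signalling, were dye-loaded with a no-wash calcium kit. Compound was pin-added after a 10 s baseline. Fluorescence was read kinetically at 1 cycle/s for 180 s, with calcium rises flagged as agonism.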
DRD3 agonist: activates the human D3 dopamine receptor. P35462. D3R DiscoveRx beta-arrestin cells, luminescence, 90 min. hit rate 0.58% among 410,000. max activation, %; in the data active = max activation above about 30%; note: 0% is about no effect
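Cells at 1500/well, incubated overnight, then treated with pinned compounds (dopamine as control) for 90 min at 37 degrees C. DiscoveRx reagent added for 30 - 60 minutes at room temperature; luminescence read.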
* marks the source's active call; other numbers are inactive results; ? = inconclusive; nt = no result shown; ! = a repeat was not active.

SMILES | D1 antag | D1 PAM | Chronic BCR inh | D3 antag | D1 agonist | DRD3 agonist
Cc1ccc(S(=O)(=O)Cn2nnnc2C(C(C)C)N2CCSCC2)cc1 (centres undefined) | -8 | -2 | 1% | -16 | 2 | -11
CCC1Nc2ncnc(N3CCCCC3)c2N(Cc2ccc(C)cc2)C1=O (centres undefined) | nt | nt | -2% | ? | nt | -9
CC(C)Cc1nc2oc3c(NCC4CCCO4)ncnc3c2c2c1CCC2 (centres undefined) | -1 | -6 | ? | 1 | 2 | 58*
CCN(C(=O)c1nn(-c2ccc(C)cc2)c(=O)c2c1c1ccccc1n2C)c1ccc(F)cc1 | 10 | 4 | nt | nt | -1 | -11
COCCn1c(=NC(=O)c2nc3ccccc3s2)sc2cc(S(C)(=O)=O)ccc21 | -85* | -4 | 15% | 4 | 0 | -6
Cc1ccccc1C(=O)NCCc1sc(-c2ccc(Cl)cc2)nc1C | -38* | -3 | nt | nt | 2 | -13
O=C1CCN(Cc2ccccc2)CCN1[C@H](CO)c1ccccc1 | 3 | -3 | -6% | -51* | -1 | -9
Cc1ccc(C(CCN)c2ccco2)cc1 (centres undefined) | -7 | -15 | ? | -15 | 7 | -8
COc1ccc(CCNC(=O)CCc2c(C)nc3cc(-c4ccc(Cl)cc4)nn3c2C)c(OC)c1 | 4 | -3 | nt | nt | -1 | -10
Cc1noc(/C=C/N(C)C)c1S(=O)(=O)N1CCCC(C(=O)NCc2ccccc2Cl)C1 (centres undefined) | -51* | -4 | 21% | -20 | 2 | -19
C[n+]1cccc(NC(=O)c2ccccc2)c1 | nt | nt | nt | 13 | nt | -1
CCN(CC)C(=O)c1oc2ccc(S(=O)(=O)N3CC(C)CC(C)C3)cc2c1C (centres undefined) | -5 | -11 | 8% | 4 | 4 | 7
CN(Nc1cccc(Cl)c1)c1cccc(Cl)c1 | nt | nt | nt | -5 | nt | -4
CCCNC(=O)c1cnc2c(-c3ccc(OCC)c(OCC)c3)c(C)nn2c1-c1ccccc1 | 0 | -4 | nt | nt | 1 | 7
O=C(COCc1cc(-c2ccc(F)cc2)on1)Nc1cccc(Cl)c1Cl | 4 | 0 | nt | nt | 11 | 0
O=[N+]([O-])c1cc(C(F)(F)F)ccc1NC1CCN(Cc2ccccc2)C1 (centres undefined) | -2 | 0 | -1% | -74* | 0 | -28
COc1cc(NS(C)(=O)=O)ccc1Nc1c2ccccc2nc2ccccc12 | -49* | -6 | ? | 4 | -2 | 3
CCc1nnc(NC(=O)CSc2nc(-c3ccc(F)cc3)cc(-c3ccccc3)c2C#N)s1 | 15 | 4 | -18% | -4 | 2 | 1
COc1cc(NC(=O)c2cccc3c2C(=O)N(C2CCCCC2)C3)cc(OC)c1OC | -78*! | 1 | 8% | 66 | -1 | 5
COc1ccccc1N1CCN(CCCNC(=O)c2nnc(Cc3c(F)cccc3Cl)o2)CC1 | -36* | -5 | nt | nt | 9 | -23
COC(CNC(=O)c1ccc(N2CCCC2=O)cc1)OC | 2 | 0 | -7% | -51* | 2 | 1
CCCc1ccc(OCC(O)CN2CCc3ccccc3C2)cc1 (centres undefined) | 35 | -1 | 0% | -94* | 4 | -19
CC(C)CNC(=O)C1(C)CCCN1C(=O)c1ccc2c(c1)CCO2 (centres undefined) | nt | nt | nt | 1 | nt | 7
COc1ccc(OC)c(-c2csc(N(Cc3ccco3)C(=O)c3ccco3)n2)c1 | 7 | -1 | 17% | -19 | 9 | 13
O=C(Cn1cc(SCc2ccc(F)cc2)c2ccccc21)N1CCCC1 | -30* | -5 | nt | nt | 6 | -24
SMILES | D1 antag | D1 PAM | Chronic BCR inh | D3 antag | D1 agonist | DRD3 agonist
CCOC(=O)N1CCN(C(=O)Cc2ccc(C)cc2)CC1 | -6 | 1 | -2% | -58* | 1 | 1
CCOC(=O)CCc1cc(F)c(S(=O)(=O)N2CCN(S(=O)(=O)c3ccc4c(c3)OCCO4)CC2)cc1F | 13 | -3 | nt | nt | 3 | nt
C[C@@H]1CCCCO[C@@H](CN(C)C(=O)CCC(F)(F)F)[C@@H](C)CN([C@H](C)CO)C(=O)c2cc(N(C)C)ccc2O1 | nt | nt | nt | 14 | nt | 6
COCCNC(=O)C1CCCN(Cc2cccc(C#N)c2)CC1 (centres undefined) | nt | nt | nt | 17 | nt | 1
CC1CCN(CCOc2ccc(Cl)c(Cl)c2)CC1 | -6 | -6 | ? | -51* | 6 | 1
Cc1ccc(OCCCNCCO)c(Br)c1 | -2 | -7 | 7% | -60* | 9 | -2
Cc1ccc(S(=O)(=O)N2CCN(C(=O)C3CC3C)CC2)c(C)c1 (centres undefined) | -7 | -5 | ? | -64* | 4 | 3
Cc1ccc(S(=O)(=O)Nc2ccc3c(c2)OCCO3)cc1C | -6 | -10 | 1% | 6 | 2 | -1
Cn1nnnc1Sc1ncnc2scc(-c3ccccc3C#N)c12 | -11 | 6 | nt | nt | -1 | nt
COc1ccccc1OCCCCn1c(C2CC(=O)N(c3ccccc3Cl)C2)nc2ccccc21 (centres undefined) | 3 | -2 | nt | nt | 37* | -7
CCc1ccc(NC(=O)CC2C(=O)N(c3ccc(Cl)cc3)C(=O)N2Cc2ccco2)cc1 (centres undefined) | -13 | -2 | nt | nt | -2 | 24
CC(N)C(=O)NC(C(=O)NC(C)C(=O)Nc1cccc2ccccc12)C(C)C (centres undefined) | nt | nt | nt | 8 | nt | 11
Cc1ccc(C)c(N2CCN(S(=O)(=O)c3ccc(-c4cnc(C5CC5)o4)cc3)CC2)c1 | -4 | 1 | nt | nt | 2 | -18
Cc1cc(NC(=O)c2c(F)cccc2F)n(-c2nc3ccccc3[nH]2)n1 | 5 | -6 | ? | -96* | 1 | 37*
Nc1nc(=O)n(C2OC(CO)C(O)C2O)cc1F (centres undefined) | nt | nt | nt | -78* | nt | -17
CCc1nc(CN2CCCC(C(=O)Nc3ccc(-c4cccc(OC)c4)cc3)C2)c(C)[nH]1 (centres undefined) | nt | nt | nt | -2 | nt | 0
COc1ccc(CCNc2nc3ccccc3c3nc(-c4cccc(C)c4)nn23)cc1OC | -5 | -4 | nt | nt | 0 | 18
CC(=O)Nc1cccc(NC(=O)C(=O)NCCc2sc(-c3ccccc3)nc2C)c1 | -40* | -6 | nt | nt | 9 | 1
COc1ccc(Nc2cc3n(c(=O)n2)CCc2cc(OC)c(OC)cc2-3)c(C)c1 | -6 | 2 | 18µM* | -18 | 1 | -1
O=C(Nc1ccccc1)N1C2CCC1CC(O)(c1cccnc1)C2 (centres undefined) | -2 | 0 | 7% | -15 | 4 | -13

Screening results deposited in PubChem BioAssay by National Center for Advancing Translational Sciences (NCATS).
